Reference: PubChem BioAssay AID485353 (National Center for Advancing Translational Sciences (NCATS), 2010)
Out of some 330,000 compounds screened, about 610 (0.18%) were called active. Another 2% or so got no clear call; they are omitted. Many of the other results were omitted from the sample, so actives are more common in it than they were. Unmarked numbers belong to inactive results. Calls follow the shape of the full dose curve.

experiment: qHTS of Yeast-based Assay for SARS-CoV PLP; also: nearly all actives have a fitted effect of over 55% in size; as to activity, positive = growth rescue: 0% is about no effect; conditions: S. cerevisiae expressing SARS-CoV PLpro; Potency: growth rescue; series mostly up to 32.9 µM; activity, positive = growth rescue: at the top concentration
Potency is read from the fitted curve at half-maximal effect.

| Compound | activity, positive = growth rescue [%] | Potency |
| --- | --- | --- |
| O=C(COC(=O)Cc1ccccc1F)NNC(=O)c1ccc(Cl)cc1 | 3.87 |  |
| Cc1cc(OC(=O)c2ccccc2Cl)ccc1N1C(=O)CCC1=O | -1.19 |  |
| CC(=O)c1ccc(NC(=O)C2CC(=O)Nc3nc4ccccc4n32)cc1 (stereo not drawn) | 0.911 |  |
| CC12CCC(C(=O)N(NC(=O)c3ccccc3O)C1=O)C2(C)C (stereo not drawn) |  | 2.82 µM (active) |
| CC(=N\NC(=O)c1cc(Br)ccc1O)/C(=N/O)C(=O)Nc1ccccc1 | -5.47 |  |
| COc1ccc(CC(=O)N/N=C/c2cc([N+](=O)[O-])cc(Br)c2O)cc1 | -3.04 |  |
| Cc1ccc(/C=N/NC(=O)C2=NNC(c3ccccc3)(c3ccccc3)C2)c(O)c1 |  | 3.55 µM (active) |
| Cc1ccc2occ(/C=N/NC(=O)c3ccccc3C)c(=O)c2c1 | -12.5 |  |
| CC(=O)Nc1cccc2c1[n+]([O-])c(C)c(C)[n+]2[O-] | 2.81 |  |
| COc1cc(N2CCCC2)c(OC)cc1/C=C(/C#N)c1cccc(Br)c1 | 11.2 |  |
| CCOC(=O)C1C(=O)OC2(CCCC2)C1C(=O)OCC (stereo not drawn) | -2.52 |  |
| Cn1c(=O)n(C)c2cc(CNc3ccc(N4CCOCC4)c(C(=O)O)c3)ccc21 | -1.54 |  |
| CN(C)c1ccc(C(=S)N2CCN(C(=S)Nc3ccc(Cl)cc3)CC2)cc1 | -2.17 |  |
| O=C(OCC1O[C@@H](OC(=O)c2cc(O)c(O)c(O)c2)[C@@H](OC(=O)c2cc(O)c(O)c(O)c2)[C@@H](OC(=O)c2cc(O)c(O)c(O)c2)[C@@H]1OC(=O)c1cc(O)c(O)c(O)c1)c1cc(O)c(O)c(O)c1 (stereo partly drawn) |  | 5.62 µM (active) |
| COc1cccc(NC(=S)NC(=O)c2c(Cl)c(C)nn2C)c1 | 8.27 |  |
| CCN(C(=O)c1ccc(Br)cc1)c1ccccc1 | -0.842 |  |
| Cc1nc2ccc(C(=O)N/N=C/c3ccc(O)cc3)cc2[nH]1 | -3.37 |  |

| Compound | activity, positive = growth rescue [%] | Potency |
| --- | --- | --- |
| Cc1ccc(C(=O)COC(=O)CCN2C(=O)C3C4CC(C(Br)C4Br)C3C2=O)cc1 (stereo not drawn) |  | 12.6 µM (active) |
| COc1ccc(N(CCC(=O)NCCc2ccccc2)S(=O)(=O)c2ccc(C)cc2C)cc1 | -9.76 |  |
| CC(C)C(C)NC(=O)COc1nc2ccccc2nc1N(C)C1CCCCC1 (stereo not drawn) | 1.94 |  |
| O=c1[nH]c2ccc(S(=O)(=O)N3CCCC3)cc2[nH]1 | 1.84 |  |
| CC1CCCCC1NC(=O)/C(C#N)=C/C=C/c1ccccc1[N+](=O)[O-] (stereo not drawn) | -0.169 |  |
| COc1ccc2ccccc2c1/C=N/NC(=O)c1cc(C)[nH]n1 | -2.51 |  |
| COc1ccc(C)cc1NC(=O)CSc1ccc(Cl)cc1 | -14.2 |  |
| Cc1cccc(N=C2NC(=O)/C(=C/c3cn(C)c4ccccc34)S2)c1 |  | 15.8 µM (active) |
| CCOC(=O)c1sc(/N=C/C2=C(O)CC(C)(C)CC2=O)c(C(=O)OCC)c1C | -0.745 |  |
| COC(=O)c1cc(OC)c(OC)cc1NC(=O)CSc1ccc(C)cc1 | 5.7 |  |
| CCCCOC(=O)CNc1nnc(SCC(=O)OCC)[nH]c1=O | -2.39 |  |
| COc1ccc(-c2[nH]ncc2/C=N/NC(=O)c2cc(Br)ccc2O)c(OC)c1 | 26.5 |  |
| COC(=O)C[n+]1cccc2ccccc21 | -1.62 |  |
| CCOC(=O)c1c(N)sc2c1CCCC2=O | 0.263 |  |
| COC(=O)c1ccc(C(NC(=O)OCc2ccccc2)/C(C)=C/[C@@H](C)C(=O)NCc2ccc(OC)c(OC)c2)cc1 (stereo partly drawn) | -0.683 |  |
| O=C(NC1CCN(C(=S)NCc2ccco2)CC1)c1ccc(F)cc1 | 2.87 |  |
